# BCLXL inh: Bcl-xL (human) inhibition; GST-Bcl-xL / FITC-Bim BH3 peptide fluorescence polarization; 0.7% of 320,000 active; inhibition, % at 10.9 µM; Q07817;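 active = inhibition above the mean of all tested compounds plus 3 SD, cutoff set per campaign, cut at about 30% in these data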;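 also: 0% = DMSO wells and 100% = unlabeled Bim-BH3 peptide competitor; inhibitors lower millipolarization by displacing the labeled peptide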
# Target sequence (Q07817 whole entry, looked up): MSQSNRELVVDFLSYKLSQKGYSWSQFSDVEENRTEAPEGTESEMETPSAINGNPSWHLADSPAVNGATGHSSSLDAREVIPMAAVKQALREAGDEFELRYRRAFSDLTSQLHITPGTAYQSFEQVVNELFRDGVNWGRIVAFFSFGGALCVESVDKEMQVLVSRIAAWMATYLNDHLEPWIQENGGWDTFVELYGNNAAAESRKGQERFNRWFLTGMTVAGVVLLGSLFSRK
# Mcl1 Noxa PPI: Mcl-1/Noxa interaction inhibition. TR-FRET Mcl-1/Noxa peptide binding, 2 h. inhibition, % at 21.7 µM. Q07820. AID 1022. 1.5% of 220,000 active;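 active = compounds that cut the protein-peptide binding signal by more than 50% relative to plate controls in a single-dose test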;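 also: His-tagged Mcl-1 with rhodamine Noxa BH3 peptide and terbium anti-His antibody; 0% = Mcl-1 plus Noxa peptide wells and 100% = peptide-only wells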
# Target sequence (Q07820 whole entry, looked up): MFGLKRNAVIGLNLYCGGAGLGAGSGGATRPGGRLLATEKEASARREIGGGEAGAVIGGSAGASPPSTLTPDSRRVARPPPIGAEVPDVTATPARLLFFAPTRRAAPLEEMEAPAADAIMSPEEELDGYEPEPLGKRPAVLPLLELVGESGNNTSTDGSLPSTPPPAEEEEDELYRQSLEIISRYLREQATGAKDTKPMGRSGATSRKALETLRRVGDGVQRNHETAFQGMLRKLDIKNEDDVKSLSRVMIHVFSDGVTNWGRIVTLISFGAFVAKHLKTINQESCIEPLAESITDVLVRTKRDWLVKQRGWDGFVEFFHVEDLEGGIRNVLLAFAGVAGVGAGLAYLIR
# MCL1-BIM inh: disrupts human MCL1 binding to BIM-BH3 peptide | Q07820 | GST-MCL1 / FITC-Bim-BH3 fluorescence polarization | inhibition, % at 10.9 µM | 0.68% of 320,000 active;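 active = inhibition above the mean inhibition of all tested compounds plus 3 SD, set per campaign, cut at about 40% in these data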;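 also: 0% = DMSO wells and 100% = unlabeled Bim-BH3 peptide control; higher means more loss of mP so more displacement of Bim peptide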
# Bim-Mcl-1: disrupts Bim peptide binding to human Mcl-1; Bead-based flow cytometry, Bim peptide-Mcl-1 binding; Q07820; inhibition, % at 10 µM; 0.1% of 190,000 active; in the data active = inhibition above about 40%;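 also: 0% = no compound tracer wells and 100% = peptide blocker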
# Mcl1 Bid PPI: disrupts binding of human Mcl-1 to Bid peptide | Q07820 | TR-FRET Mcl-1/Bid-Dy647 peptide binding, 1536-well | inhibition, % at 21.7 µM | 0.97% of 220,000 active | AID 1021;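 active = compounds that cut the binding signal by more than half at the single screening dose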;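 also: His-tagged Mcl-1 with europium anti-His antibody binding Bid BH3 peptide; 0% = Mcl-1 plus peptide wells and 100% = peptide-only wells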
# GLD-1 RNA inh: GLD-1-TGE RNA interaction inhibition (C. elegans). Q17339. inhibition, % at 5.96 µM. purified GLD-1 + fluorescein TGE RNA, fluorescence polarization. 0.44% of 320,000 active;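 active = percent inhibition above a per-plate cutoff, the plate mean of test compounds plus 3 SD, cut at about 30% in these data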;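 also: 0% = DMSO wells with GLD-1 and probe and 100% = wells lacking GLD-1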
# GLD1 RNA confirm: confirmation of C. elegans GLD-1 TGE RNA binding inhibitors; shares compounds with GLD-1 RNA inh; GLD-1/FL-TGE RNA fluorescence polarization, biochemical; inhibition, % at 5.96 µM; 10% of 550 active;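 active = average inhibition across triplicates above the hit cutoff set in the primary screen, cut at about 32% in these data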;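 also: 0% = GLD-1 with RNA probe and DMSO and 100% = wells lacking GLD-1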
# Active calls of the source: *; / = no result shown. This is a sample that favours compounds with a hit; in the whole collection about 2.3% have one here.
SMILES,BCLXL inh,Mcl1 Noxa PPI,MCL1-BIM inh,Bim-Mcl-1,Mcl1 Bid PPI,GLD-1 RNA inh,GLD1 RNA confirm
N#CC1=C2N=C(N)c3ccccc3N2C2=C(C(=O)CCC2)C1c1cccc(Cl)c1 (stereo not drawn),21,-6,16,-4,-3,48*,-1
Cn1c(=O)c(/C=C/c2ccccc2)nc2ccccc21,35*,17,41*,-1,-14,41*,1
Cc1ccccc1C(=O)Nc1nnc(CC(=O)N/N=C/c2ccncc2)s1,-5,-1,-5,/,-39,0,/
Cc1nnc(SCc2cc(=O)oc3cc(O)ccc23)n1Cc1ccccc1,0,13,-3,-3,-12,4,/
COc1ccc(OC)c(Nc2cc3ccccc3c(=O)[nH]2)c1,7,/,-2,/,/,42*,4
CCC(C)Nc1nc(OC(C(F)(F)F)C(F)(F)F)nc(OC(C(F)(F)F)C(F)(F)F)n1 (stereo not drawn),-3,14,-1,2,6,36*,-2
Cc1cc2cc(CNC(=O)C(C)Oc3ccccc3)ccc2n1C (stereo not drawn),38*,9,41*,/,-53,57*,7
CCOC(=O)CSc1nnc(CSc2nc(C)cc(C)n2)n1Cc1ccco1,9,8,10,0,-13,36*,2
O=C(Nc1ccc2nc3n(c(=O)c2c1)CCCCC3)C(=O)N1CCN(c2ccccc2)CC1,0,/,-4,/,/,0,/
CN(c1ccccc1)S(=O)(=O)c1cccc(NC(=O)CN2CCCc3ccccc32)c1,-3,4,-10,/,-46,-43,/
COCC(=O)Nc1ccccc1C(=O)Nc1ccc(OC)cc1,2,7,-6,-1,-17,1,/
O=C(C(=O)N1CCN(c2ccccc2)CC1)c1cn(CC(=O)N2CCCCCC2)c2ccccc12,6,/,11,/,/,31*,7
COc1ccc(-c2ccc3c(c2)S(=O)(=O)c2cccc(C(=O)N4CCN(c5c(Cl)cncc5Cl)CC4)c2C3=O)cc1OC,/,/,/,/,/,-10,/
CCC(=O)Nc1ccc(C(=O)CSc2nnc(-c3ccc(NS(=O)(=O)CC)cc3)o2)cc1OC,-3,21,-6,/,20,-1,/
Cc1nnc(NC(=O)C2CC(=O)N(c3ccc4c(c3)OCCO4)C2)s1 (stereo not drawn),-3,/,-2,/,/,4,/
Clc1ccccc1/C=N/NC1=Nc2cccc3cccc1c23,23,-8,15,-2,-6,48*,22
Cc1n[nH]c(C)c1CCNC(=O)C1CCC(=O)N(CCc2cccc(F)c2)C1 (stereo not drawn),-4,/,-14,/,/,-6,/
Cn1cc(/C=N\O)nc2c(=O)n(-c3ccccc3)c(=O)nc1-2,36*,16,34,1,-35,35*,8
CCCC(=Nc1ccc(N)cc1)C1=C(O)C(C(=O)OC)C(C)(C)CC1=O (stereo not drawn),44*,18,49*,1,-9,33*,6
Cn1c(=O)c(-c2cc(Br)ccc2N)nc2ccccc21,3,-2,-5,-3,-75,-1,/
COc1ccc(CCC(=O)Nc2ccc(S(=O)(=O)Nc3nccc(C)n3)cc2)cc1,-3,/,1,/,/,-4,/
CCOC(=O)c1cc2c(=O)n3cccc(C)c3nc2n(CCCOC)c1=NC(=O)c1cccnc1,10,10,8,0,-8,4,/
CC1=CC2=NC(=O)/C(=C\c3cccn3CCOc3ccccc3C)C(=N)N2O1,1,5,-2,-3,-4,3,/
COC(=O)N/N=C/c1cn(Cc2ccccc2F)c2ccccc12,3,2,-2,/,-12,8,/
CC(=O)N/C(=C\c1ccc(C)o1)C(=O)NCc1ccccc1,9,/,13,/,/,4,/
SMILES,BCLXL inh,Mcl1 Noxa PPI,MCL1-BIM inh,Bim-Mcl-1,Mcl1 Bid PPI,GLD-1 RNA inh,GLD1 RNA confirm
CCOC(=O)c1cc2c(ccn2C)n1CC(=O)N1CCN(c2cccc(C(F)(F)F)c2)CC1,2,-7,4,0,-39,40*,47*
CN(C)Cc1nc2c([nH]1)c(=O)n(C)c(=O)n2C,3,8,4,2,-23,0,/
Cc1ccc(-c2cn3cccnc3n2)cc1NC(=O)c1cccs1,4,19,3,-2,-32,31*,-4
CC(/C=C/c1ccc(N(C)C)cc1)=N\N=C1\NC(=O)CC(C(=O)Nc2ccccc2)S1 (stereo not drawn),-9,-26,-18,0,-50,33*,-83
CCOC(=O)C1CCCN(S(=O)(=O)c2ccc(S(=O)(=O)N3CCCC3)cc2)C1 (stereo not drawn),-2,/,0,/,/,38*,-4
COc1cc(NC(=S)NC(=O)c2ccco2)ccc1NC(=O)C(C)C,7,-1,5,-3,-14,-2,/
CC(=O)N1c2ccc(S(=O)(=O)N(C)CC(=O)Nc3ccccc3C)cc2CC1C (stereo not drawn),-2,/,-8,/,/,-5,/
COCCNC(=O)c1c(N)n(CCC2=CCCCC2)c2nc3ccccc3nc12,50*,9,52*,0,-10,38*,21
COc1ccc(S(=O)(=O)C(C#N)c2nc3ccccc3nc2N2CCC(C)CC2)cc1 (stereo not drawn),49*,/,47*,/,/,42*,5
CCOC(=O)c1ccc2ncc(C(=O)OCC)c(NCc3ccco3)c2c1,33*,13,30,0,-11,39*,3
CC(CNC(=O)CCC(=O)N1CCOc2ccccc21)c1ccccc1 (stereo not drawn),-1,/,-6,/,/,2,/
N#Cc1ccccc1S(=O)(=O)N1CCN(C(=O)Cc2coc3cc(O)ccc23)CC1,7,/,4,/,/,1,/
CSC1=NC(C)(C)CC2(C)Nc3ccccc3N12 (stereo not drawn),15,-3,6,-1,-89,47*,0
O=c1oc2cc(O)ccc2cc1S(=O)(=O)c1ccccc1,27,/,30,/,/,40*,12
C/C(Cc1ccccc1)=N\NC(=O)CNC(=O)c1ccc(Cl)cc1,5,-7,2,/,-16,62*,-5
CCn1c(C(=O)NC(C)c2ccc3c(c2)OCCO3)cc2sccc21 (stereo not drawn),4,-17,-2,0,-22,3,/
COc1ccc(NC(=O)c2oc3ccccc3c2NC(=O)C2CC2)cc1,1,10,1,1,-7,-2,/
COc1ccc(-c2c(C#N)c(N)nc3sc(C(=O)c4ccc(C)cc4)c(N)c23)cc1,-4,-1,-6,-3,-24,-3,/
CCCCCCc1cc2cc(S(=O)(=O)c3ccc(C)cc3)c(=O)oc2cc1O,6,0,5,-1,-4,39*,-4
O=C(/C=C/c1ccc(Cl)cc1)NCc1cccs1,7,0,9,-7,-8,65*,12
